Bioassay records from PubChem.
LYPLA1 counter – counter-screen for PME1 inhibitors: inhibitors of human LYPLA1; O75608; recombinant LYPLA1, FP-Rh probe fluorescence polarization; AID 2174; actives 0.16% (n = 320,000); inhibition, % at 5.9 µM;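 active = inhibition above the mean of all tested compounds plus 3 SD, set per campaign, cut at about 14% in these data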;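 also: inhibitors block serine hydrolase probe labeling of LYPLA1 so polarization falls; 0% = enzyme with DMSO and 100% = wells lacking LYPLA1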
Redox H2O2 prof – compounds producing H2O2 with reducing agent – biochemical, NIH compound library profiling, artefact control for MLSCN library redox annotation, primary screen | DTT-dependent redox cycling H2O2, phenol red/HRP absorbance; 100% = 100 µM peroxide control, 0% = buffer | activation, % at 10 µM | actives 0.03% (n = 200,000) | AID 878;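 active = activation of at least 50% relative to the plate's high and low controls in the primary single-dose screen; inactive = activation below 50%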;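 also: compound incubated with DTT at 0.8 mM final as the reducing agent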
LYPLA2 counter – LYPLA2 (human) inhibition in PME1 counter-screen | O95372 | recombinant LYPLA2, FP-Rh probe fluorescence polarization | inhibition, % at 5.9 µM | actives 0.38% (n = 320,000) | AID 2177;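 active = inhibition above the screen-wide mean plus 3 SD, limit set per campaign, cut at about 26% in these data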;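 also: 0% = LYPLA2 with DMSO and 100% = wells lacking LYPLA2 enzyme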
p97 inhibitor – human p97 ATPase inhibition | recombinant p97 ATPase, Kinase-Glo ATP luminescence, 3 h | inhibition, % at 8 µM | actives 0.42% (n = 220,000); in the data active = inhibition above about 15%;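 also: 0% = DMSO vehicle and 100% = wells lacking enzyme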
p97 confirm – confirmation of human p97 ATPase inhibitors; actives 44% (n = 760); inhibition, % at 8 µM; shares compounds with p97 inhibitor; recombinant p97 ATPase, Kinase-Glo ATP luminescence;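 active = percent inhibition of p97 ATPase above a set limit, the primary screen's mean plus 3 SD, cut at about 15% in these data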;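 also: 0% = DMSO wells and 100% = wells lacking p97 protein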
Active calls of the source: *; / = no result shown. The list is not random: actives were taken first. Their share in the collection is about 0.74%.

SMILES	LYPLA1 counter	Redox H2O2 prof	LYPLA2 counter	p97 inhibitor	p97 confirm
Cc1cc(C)c(C(=O)COC(=O)C2CCN(c3ccc(C(F)(F)F)cn3)CC2)c(C)c1	-5	/	-5	/	/
Oc1ccc(/C=N/Nc2ccnc3cc(Cl)ccc23)cc1O	-14	/	10	33*	41*
Cc1cc(C2=NNC(=NCCc3ccccc3)SC2)c(C)n1-c1c(C)n(C)n(-c2ccccc2)c1=O	-3	/	3	16*	7
CC(NC(=O)CC(c1ccccc1)c1cc(Cl)ccc1O)c1ccccc1 (centres undefined)	-2	1	-5	15*	6
Cn1c(C(=O)NCc2ccccn2)cc2c(=O)n(C)c3ccccc3c21	0	0	-3	25*	5
CC(C)n1c(SCC(=O)NC2CCCCC2)nnc1-c1ccco1	5	/	1	/	/
COC(=O)c1ccc(OC(=O)c2ccc(OC)cc2)c(OC)c1	-2	-1	1	-3	/
Cc1cccc(C)c1NC(=O)COC(=O)c1cccnc1	-4	0	1	17*	6
CCOc1cc(/C=C2\C(=O)N(CCC#N)N=C2C)ccc1OCC(N)=O	8	-2	3	17*	6
COc1ccc(OC)c(Nc2nc(N)nc(CCl)n2)c1	-1	/	1	25*	25*
Cc1cccc([C@@H]2[C@@H]3C(=O)N(Cc4ccccc4)C(=O)[C@@H]3[C@]3(C)C(=O)N(c4ccc(C(F)(F)F)cc4)C(=O)N23)c1	-6	/	-11	/	/
C#CCOCCOCCOCCNc1nc(N2CCN(C(=O)C(Cc3ccc(O)cc3)n3cc(C(N)CC(C)C)nn3)CC2)nc(N2CCN(C(=O)C(Cc3cc4ccccc4[nH]3)n3cc(C(N)Cc4ccc(O)cc4)nn3)CC2)n1 (centres undefined)	-8	-1	-4	19*	20*
C(=N\Nc1nc2ccccc2[nH]1)/c1cccc2cccnc12	0	/	-6	20*	3
COC(=O)COc1ccc(=O)n(-c2ccccc2)n1	3	0	6	18*	5
O=C(NC1CCOCC1)C1CCC(=O)N(Cc2ccc(Cl)cc2)C1 (centres undefined)	1	/	8	/	/
CS(=O)(=O)N1CCN=C1SCc1ccc(Br)cc1	-1	/	8	/	/
CC(C)c1ccc(NC(=O)C(c2ccccc2)N2CC(=O)Nc3ccccc32)cc1 (centres undefined)	-1	2	-10	15*	6
CCCCn1nc2cc(C(=O)NCc3ccc(OC(F)(F)F)cc3)ccc2c1OC	1	2	3	16*	3
COc1ccc([C@H]2CC(=O)C=C(c3ccc4cc[nH]c4c3)C2)cc1	-9	/	-4	/	/
O=C(NCCCN1CCN(c2cccc(Cl)c2)CC1)c1ccc(N2CCCC2=O)cc1	-1	0	5	0	/
C=CCn1c(SCC(=O)O)nc2sc(CC)cc2c1=O	1	0	-5	6	/
COc1ccc2ccccc2c1/C=N/NC(=O)c1sc(N)c(C#N)c1C	-8	-1	-12	18*	39*
Cc1cc(C(=O)O)ccc1-n1c(C)ccc1C	1	2	-3	14	/
CC(=O)Nc1ccc2cc3ccc(NC(C)=O)cc3nc2c1	-3	/	0	34*	24*
O=c1c2ccccc2ncn1-c1ccc([N+](=O)[O-])cc1[N+](=O)[O-]	-1	/	8	/	/
SMILES	LYPLA1 counter	Redox H2O2 prof	LYPLA2 counter	p97 inhibitor	p97 confirm
CCCOc1ccc(N2C(=O)C/C(=C\c3ccccc3)C2=O)cc1	-5	/	-10	8	/
Cc1cnc(C(=O)NC2CCSc3ccccc32)cn1 (centres undefined)	3	/	6	/	/
O=C(CC(=O)Nc1ccc(Cl)cc1)N/N=C\c1cccc(F)c1	-3	/	-4	/	/
COc1ccc(C(=O)NCc2ccc(-n3cccc3)cc2)cc1OC	0	5	2	-9	/
Cc1ccc(S(=O)(=O)NCC(=O)OCC(=O)c2ccc(Cl)s2)cc1	-2	/	-1	/	/
CC(=O)N(c1cccc(Br)c1)c1nc(C)cc(C)c1C#N	0	/	6	2	/
O=C(C[n+]1ccc2ccccc2c1)c1cccc2ccccc12	2	-2	5	3	/
COc1ccc(-n2c(NC(=O)c3ccco3)c(C#N)c3nc4ccccc4nc32)cc1	-6	0	-4	32*	29*
Cc1cc(C)c(S(=O)(=O)N2CCN(C(=O)c3ccc(-n4cncn4)c([N+](=O)[O-])c3)CC2)c(C)c1	2	/	4	/	/
O=C(O)c1cccc(NN=C2c3ccccc3-c3ccccc32)c1	/	1	/	38*	45*
Nc1cccc2c1C(=O)N(C(=O)/C=C/c1cccc(Br)c1)C2=O	/	/	/	17*	19*
COc1ccc(/C=N/N(C)c2cc(=O)n(C)c(=O)[nH]2)cc1OC	-7	0	1	18*	5
Cc1cccc(N(CC(=O)NCc2ccc(F)cc2)C(=O)c2csnn2)c1C	2	1	0	0	/
O=C1OC(=O)C2C1[C@@H]1CC[C@H]2O1 (some centres undefined)	0	0	0	16*	9
COc1ccc(NC(=O)COC(=O)c2cc(C)oc2C)c([N+](=O)[O-])c1	0	/	-3	/	/
O=C(Nc1ccc(-c2nc3ccc(NC(=O)c4cccs4)cc3[nH]2)cc1)c1cccs1	-2	2	-5	2	/
COc1cccc(Nc2nc(N)nc(CCl)n2)c1	0	/	2	18*	17*
Cc1[nH][nH]c(=O)c1C(c1ccc(-c2ccc(F)cc2)o1)c1c(C)[nH][nH]c1=O	2	-1	-8	9	/
NC(=O)C(=CNc1nc(-c2ccc(Cl)c(Cl)c2)cs1)C(N)=O	/	/	/	26*	19*
O=C(CCl)Nc1cc(-c2ccccc2)nn1-c1ccccc1	-2	-2	3	20*	32*
COc1cc(/C=C2/SC(=Nc3ccc(O)cc3)NC2=O)cc(OC)c1O	-23	-1	-53	26*	20*
COC(=O)c1sc(-c2ccc(Cl)cc2)cc1NC(=O)/C=C/C(=O)O	-2	/	1	18*	18*
CC1(C)OC(=O)C(=CNc2ccccn2)C(=O)O1	0	/	2	15*	1
Cc1csc2c(=O)sc(NC(=O)c3ccc(F)cc3Cl)nc12	-2	/	-9	17*	19*
Cn1nnc2cc(C(=O)N3CCSCC3)ccc21	2	2	7	17*	7
C(=N\Nc1nc2ccccc2[nH]1)/c1c[nH]c2ccccc12	1	0	4	15*	8
CN(C)C(=O)CSc1nc(-c2cccs2)c(-c2cccs2)[nH]1	1	/	2	/	/
O=C(c1ccc(NS(=O)(=O)c2ccc3[nH]c(=O)[nH]c3c2)cc1)N1CCCC(C(F)(F)F)C1 (centres undefined)	1	/	3	/	/
CC(C)[C@H](NC(=O)Nc1ccccc1F)C(=O)O	2	0	-5	15*	8
CC(C)CCNC(=O)C1CCN(S(=O)(=O)c2ccc3c(c2)CC(C)N3C(=O)C2CCC2)CC1 (centres undefined)	8	/	4	/	/
